HT1080-NT tox – kills 2HG-producing HT-1080-NT fibrosarcoma cells; AID 686970; Potency, µM (doses to about 46.1 µM), without a hit: top-dose activity, negative = less viability, actives largely listed as cytotoxic; 360,000 compounds, 1.6% hits; HT-1080-NT fibrosarcoma viability, CellTiter-Glo ATP luminescence, 48 h;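 further: NT is the 2HG producing partner of a matched IDH1 knockdown line; 0% = DMSO-treated cells and -100% = media-only wells without cells; nearly all actives have a fitted effect of over 55% in size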
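750 cells/well, RPMI + 5% FBS; 2 h settle, compound pin-transfer, 48 h at 37 degrees C. CellTiter-Glo 10 min RT, luminescence. Normalized to DMSO and media-only wells.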
KB-V1 cytotox – kills drug-selected multidrug resistant KB-V1 cells; Potency, µM (titrated, usually from 46.1 µM), usual class: cytotoxic; KB-V1 MDR cells viability, CellTiter-Glo, 72 h; AID 1347076; 400,000 compounds, 3.4% hits; further: nearly all actives have a fitted effect of over 60% in size
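Cytotoxicity via CellTiter-Glo luminescence after 72 h compound exposure at 37 degrees C. Cells: drug-selected KB-V1 line, DMEM phenol-red free plus 10% FBS. Compounds tested at multiple concentrations; normalized data fitted to concentration-effect curves.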
HT1080 IDH1KD tx – HT-1080 IDH1 knockdown cell toxicity (counter line); HT-1080 IDH1 knockdown viability, ATP luminescence, 48 h; 360,000 compounds, 2% hits; Potency, µM (highest dose often 46.1 µM), for the others: top-dose activity, negative = toxicity, actives largely listed as cytotoxic;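 further: 0% = DMSO wells and -100% = cell-free medium wells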
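% activity derives from luminescence (CellTiter-Glo), normalised to DMSO and no-cell wells. HT-1080-IDH1KD cells, 750/well, had 48 h compound exposure at 37 °C.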
KB-3-1 tox – KB-3-1 parental cell cytotoxicity | KB-3-1 viability, CellTiter-Glo ATP luminescence, 72 h | Potency, µM (doses to about 46.1 µM), most hits filed as cytotoxic | 400,000 compounds, 1.4% hits; further: nearly all actives have a fitted effect of over 60% in size
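KB-3-1 parental drug-naive adenocarcinoma cells in DMEM/10% FBS, incubated 72 h at 37 C with pin-transferred compounds across a concentration series. Viability by CellTiter-Glo luminescence; concentration-response curves fitted after normalization.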
An asterisk follows results filed as active; i = inactive; ? = inconclusive; / = no result shown; ! = a repeat was not active; [ ] = remark or other dose. A selection: hits, their analogues and other compounds. The true share with any hit is near 5.7%. The call rests on the fitted dose curve; in most records, active means well fitted curve in the direction sought with a large enough effect; inconclusive means small, poorly fitted or top-dose-only effect, or another doubt; inactive means no such curve, though single readings can be large; an effect the other way counts as inactive or inconclusive. Unless noted, on the % scale 0 is the no-effect control and ±100 the full control effect; potency means the concentration at half of the fitted maximal effect.

SMILES | HT1080-NT tox | KB-V1 cytotox | HT1080 IDH1KD tx | KB-3-1 tox
CCOCCCNC(=O)C1CCN(S(=O)(=O)c2c(C)noc2/C=C\c2ccc(OC)cc2)CC1 | 0% | 18µM* | 3% | i
COc1cc(-c2noc(C)c2-c2ccc(N(C)C)nc2)cc(OC)c1OC | 0.0058µM* | 0.21µM* | 0.18µM* | 0.0065µM*
Cc1ccc(OCCN2CCN(c3ncnc4sc(C)c(C)c34)CC2)cc1 | -21% | i | -26% | ?
CCOC(=O)/C=C(C)\C=C\c1c[nH]c2ccccc12 | ? | i | ? | i
CCCSc1nnc(NC(=O)Nc2ccc(F)cc2)s1 | ? | ? | 12µM* | 26µM*
c1ccc(CNc2nc(-c3ccccc3)nc3ccccc23)cc1 | -27% | ? | ? | i
Cc1[nH]n(-c2ccccc2)c(=O)c1C(=O)c1ccc(Cl)cc1 | ? | 10µM* | -29% | ?
CCOC(=O)Cn1nc(-c2ccccc2)c2cnc3ccc(OCC)cc3c21 | / | i | / | i
COC(=O)c1sc(N)c(C(=O)OC)c1COC(=O)c1c(C)noc1C | 7.1µM* | 5.2µM* | 6.3µM* | 5.2µM*
CC(C)c1noc(-c2ccccc2OCC(=O)Nc2ccc([N+](=O)[O-])cc2)n1 | / | i | / | i
CCCc1sc(N/N=C/c2ccccn2)nc1-c1ccc(F)cc1 | 2.8µM* | 10µM* | 3.2µM* | ?
COc1ccc(-c2[nH]nc3nc(-c4cc(Br)ccc4OC)cc(C(=O)O)c23)cc1 | / | ? | / | i
CCCCNC(=O)c1[nH]c2ccccc2c1Sc1ccc(C)cc1 | / | i | / | i
COc1cc(C(=O)N2c3ccccc3CC2C)cc(OC)c1OC (configuration not stated) | -15% | 18µM* | 0%[9.24 µM] | ?
C#CCN(C[C@@H]1[C@@H](OC(=O)NCc2ccc(OC)c(OC)c2)[C@@H](OC(=O)NCc2ccc(OC)c(OC)c2)Cn2c(=O)n(CCCCCC)c(=O)n21)S(=O)(=O)c1ccc(C)cc1 | 0% | ? | 11% | i
Cc1ccc(C(=O)n2nc(C)c(S(=O)(=O)N3CCOCC3)c2C)cc1 | / | i | / | i
COc1ccc(-c2nnc(SCC(=O)Nc3cccc(C(F)(F)F)c3)nc2-c2ccc(OC)cc2)cc1 | / | ? | / | i
CCOC(=O)c1cnc(Nc2nc3ccccc3o2)nc1CSc1ncccn1 | -3% | i | -1% | i
O=C(NC1CCCc2c1cnn2-c1cc(F)cc(F)c1)c1ccccn1 (configuration not stated) | -8% | i | -18% | ?
Cc1cc(/C=N/n2cnnc2)c(C)n1-c1ccc(OCc2ccc(Cl)cc2)cc1 | -18% | 3.7µM* | ? | 8.2µM*
CC1Cc2cc(S(=O)(=O)NCc3ccccc3)ccc2N1C(=O)C1CC1 (configuration not stated) | -9% | i | -3% | ?
O=C(CSc1cccc[n+]1[O-])CSc1cccc[n+]1[O-] | 1µM* | ? | 0.52µM* | i
O=C(c1cn(-c2ccccc2)nc1-c1ccccc1)N1CCOCC1 | 11% | i | 6% | i
Cc1ccc(O/C=C2/Nn3c(nnc3-c3cc(-c4ccccc4)n[nH]3)S2)cc1 | / | i | / | i
CCc1ccccc1NC(=O)Cn1nnc(C(=O)NCc2cccs2)c1N | 5.8µM* | i | 4.1µM* | 9.2µM*!
SMILES | HT1080-NT tox | KB-V1 cytotox | HT1080 IDH1KD tx | KB-3-1 tox
O=C(NCC(c1ccco1)N1CCc2ccccc21)C(=O)Nc1ccc(F)cc1F (configuration not stated) | ? | 4.1µM* | ? | 4.6µM*
O=C(NCCC1=CCCCC1)C(=O)NCC(c1ccco1)N1CCN(c2ccc(F)cc2)CC1 (configuration not stated) | -14% | 2.6µM* | -1% | i
Cc1nc2scc(C)n2c(=O)c1S(=O)(=O)Nc1cccc(C(F)(F)F)c1 | / | ? | / | i
CCOc1ccc(-c2cc(C(=O)N3CCC(C)CC3)c3ccccc3n2)cc1 | 2% | ? | 9% | i
O=C(c1cccc(S(=O)(=O)N2CCOCC2)c1)N1CCN(Cc2ccc3c(c2)OCO3)CC1 | 3% | ? | -11% | i
COc1ccc(NC(=O)C(NC(=O)Cc2cccs2)c2ccccc2)cc1 (configuration not stated) | -1% | 12µM* | -11% | i
COc1ccccc1CNC(=O)C(=O)NCCC1CCCCN1S(=O)(=O)c1ccccc1 (configuration not stated) | 1% | i | -2% | i
Cc1cc(C)c2cc(CN(CC3CCCO3)S(=O)(=O)c3ccc4c(c3)OCCO4)c(=O)[nH]c2c1 (configuration not stated) | -10% | 16µM* | -24% | i
COc1cccc(/C=N/n2c(C)nc3ccccc32)c1OC | 1% | 12µM* | 1% | i
COc1ccc(OC)c(NS(=O)(=O)c2ccc(N3CCCC3=O)cc2)c1 | 0.52µM* | 2.1µM* | 0.52µM* | 0.82µM*
CSc1ccccc1NC(=O)Nc1ccc(F)c(Cl)c1 | -3% | 21µM* | 1% | i
